PTHR1 agonist = PTHR1 (human) receptor agonism | HEK293 GP2 PTHR1 cells, GloSensor cAMP luminescence, 1 h | actives 0.075% (n = 410,000) | AID 743266 | Q03431 | Potency, µM (highest dose often 115 µM), inactives show at the highest dose activation, most hits filed as activators; note: potency is the fitted concentration of half-maximal effect; nearly all actives have a fitted effect of over 55% in size
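HEK-293-derived GP2 cells expressing PTHR1 and a GloSensor cAMP reporter, 3,000/well, plated overnight, given luciferin plus IBMX (each 0.5 mM as added) for 1 h at 37 °C, then compound for 1 h at 37 °C. Luminescence was read after 15 min at room temperature.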
D3 antag = antagonists of human D3 dopamine receptor; actives 2.5% (n = 360,000); max response, negative = inhibition, %; AID 652054; P35462; D3R cells, DiscoveRx beta-arrestin luminescence, antagonist mode; active compounds read low; in the data active = max response below about -50%; inconclusive = no clear call, values can overlap the other calls; note: % is set by controls: 0 for no effect and ±100 for the full control effect
Target sequence (P35462 whole entry, looked up): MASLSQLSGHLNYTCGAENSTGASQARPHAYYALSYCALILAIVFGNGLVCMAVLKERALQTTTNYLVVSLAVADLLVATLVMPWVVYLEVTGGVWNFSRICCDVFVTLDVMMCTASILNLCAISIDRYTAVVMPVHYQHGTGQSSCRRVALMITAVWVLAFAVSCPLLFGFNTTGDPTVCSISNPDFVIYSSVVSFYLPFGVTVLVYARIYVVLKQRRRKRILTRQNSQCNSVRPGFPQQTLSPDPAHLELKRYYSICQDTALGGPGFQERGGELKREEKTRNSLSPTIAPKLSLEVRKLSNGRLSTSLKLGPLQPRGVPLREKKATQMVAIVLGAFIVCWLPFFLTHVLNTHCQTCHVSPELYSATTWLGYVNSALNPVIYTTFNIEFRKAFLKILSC
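Cells expressing the human receptor were seeded at 1500 cells/well, incubated overnight at 37 degrees C in 5% CO2, then exposed to library compounds with dopamine controls for 90 minutes at 37 degrees C before luminescent detection.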
B2AR arrestin = recruits beta-arrestin to the human beta2-adrenergic receptor; P07550; beta-arrestin recruitment to beta2AR, cell-based reporter; Potency, µM (top dose mostly 46.1 µM), for inactives: at the highest dose activation, hits mostly activators; actives 0.02% (n = 330,000);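 note: potency is the fitted concentration of half-maximal effect; 0% = DMSO controls and full agonism = EC100 isoproterenol or metaproterenol; nearly all actives have a fitted effect of over 65% in size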
D3 ag = agonists of human D3 dopamine receptor. max activation, %. D3R DiscoveRx beta-arrestin cells, luminescence, 90 min. actives 0.58% (n = 410,000). P35462; in the data active = max activation above about 30%; note: 0% is about no effect
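Cells at 1500/well, incubated overnight, then treated with pinned compounds (dopamine as control) for 90 min at 37 degrees C. DiscoveRx reagent added for 30 - 60 minutes at room temperature; luminescence read.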
RGS4 inhibitor = inhibitors of human regulator of G protein signaling 4; AID 504845; Potency, µM (highest dose often 114 µM), inactives show top-dose activity change, negative = inhibition, most hits filed as inhibitors; Transcreener GDP fluorescence polarization, RGS4-accelerated GTP hydrolysis; actives 0.039% (n = 390,000); note: potency is the fitted concentration of half-maximal effect; % is set by controls: 0 for no effect and ±100 for the full control effect; nearly all actives have a fitted effect of over 75% in size
Target sequence (P49798 whole entry, looked up): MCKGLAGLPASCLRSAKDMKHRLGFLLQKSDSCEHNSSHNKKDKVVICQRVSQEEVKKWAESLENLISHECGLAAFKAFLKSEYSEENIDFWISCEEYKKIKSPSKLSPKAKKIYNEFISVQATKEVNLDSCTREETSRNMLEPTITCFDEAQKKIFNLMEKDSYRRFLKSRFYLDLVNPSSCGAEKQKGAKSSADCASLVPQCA
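MLSMR compounds (23 nl, pin-transferred) preincubated 10 min at room temperature with a 500nM (2x) first reagent, then RGS4 at 900nM (2x) plus Transcreener GDP mix added; fluorescence polarization (620/688 nm) read before and after 90 min at 30 °C.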
BRCA1 expr up = BRCA1 expression activation | MCF7-BRCA1-FFLuc reporter, luminescence, 48 h; response scale: scaled: vehicle 0%, 10 µM genistein 100% | actives 1.1% (n = 380,000) | AID 624202 | Potency, µM (titrated, usually from 46.1 µM), for inactives: top-dose activation, usual class: activators; note: potency is the fitted concentration of half-maximal effect; nearly all actives have a fitted effect of over 80% in size
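MCF7-BRCA1-FFLuc cells, 2000/well in phenol-red-free MEM, attached 2 h then treated 48 h at 37 C. Luciferase luminescence read 15 min after reagent; normalized to genistein maximum activation (10microM) and DMSO, concentration-response fitted.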
Starred values were filed as active, the others as inactive; i = inactive; u = inconclusive; x = no result shown; [ ] = dose if it differs, or a comment. This is a sample that favours compounds with a hit; in the whole collection about 3.7% have one here. Unless noted, calls come from the whole dose curve; as a rule, active = well fitted curve in the direction sought with a large enough effect; inconclusive = small, poorly fitted or top-dose-only effect, or another doubt; inactive = no such curve, though single readings can be large; an effect the other way counts as inactive or inconclusive.

SMILES	PTHR1 agonist	D3 antag	B2AR arrestin	D3 ag	RGS4 inhibitor	BRCA1 expr up
CCOc1ccc(NC(=O)c2sc3nc4c(c(-c5ccc(OC)cc5)c3c2N)C(=O)CC(C)(C)C4)cc1	-24%	x	x	5	-1%	x
O=C1CC(C(F)(F)F)=NN1	-4%	12	-1%	33*	-5%	-4%
O=S(=O)(c1ccc(Br)cc1)c1nnn2c1nc(NCc1ccc3c(c1)OCO3)c1sccc12	i	x	x	7	u	x
Cc1ccc(S(=O)(=O)NCCCN2CCOCC2)cc1C	5%[57.5 µM]	-67*	0%	-1	2%	-15%
CCN1CCN(C(=O)c2ccccc2N(Cc2ccccc2)S(=O)(=O)c2ccc(C)cc2)CC1	i	-52*	0%	-3	-18%	-31%
CC(=NNC1=NCCN1)c1cn(C2=NCCN2)nc1C	-5%	-50*	x	-5	x	1%
Cc1cc(C(=O)N/N=C/c2ccc(-c3cccc(Cl)c3)o2)n[nH]1	-10%	-61*	0%	-1	10%	-4%
Cc1cccc(N(CC(O)Cn2c3ccccc3c3ccccc32)S(=O)(=O)c2ccc(F)cc2)c1 (stereo unspecified)	i	x	x	5	-10%	x
CN(C)S(=O)(=O)c1ccc(N2CCCC2)c(C(=O)OCC(=O)N2CCN(c3ccccc3)CC2)c1	i	-1	0%	-3	21%	8%
CCCC(=O)N1CCN(c2ccc(NC(=O)c3cc4ccccc4o3)cc2Cl)CC1	-34%[57.5 µM]	-4	0%	35*	-17%	-95%
COc1cc(/C=N/n2c(-c3cc(C)[nH]n3)n[nH]c2=S)cc(OC)c1OC	i	-51*	-1%	-8	-23%	0%
CCN1C[C@@H]2[C@@H]3C(=O)N(Cc4ccccc4)C(=O)[C@@H]3[C@](C)(C1=O)N2C(=O)c1ccccc1	-23%	0	x	43*	-6%	-8%
COc1ccc(CCNC(=O)c2ccc3c(c2)S(=O)(=O)N=C2CCCCCN23)cc1	-22%	-1	0%	-11	-20%	7%
CCOC(=O)c1cc2c(=O)n3ccccc3nc2n(CC2CCCO2)c1=NC(=O)c1ccc(C)cc1 (stereo unspecified)	-15%	x	x	-1	29%	x
CC1(C(=O)Nc2ccc3c(c2)OCCO3)CCC(=O)N1CCOc1ccccc1 (stereo unspecified)	-25%	0	x	5	x	7%
O=C(/C=C/c1ccccc1)c1ccc(NC2=NCCCS2)cc1	-60%	-1	-1%	17	u	u
O=C(O)Cn1cnc2c(oc3ccccc32)c1=O	i	-4	-1%	-4	8%	0%
CC1(C(=O)NS(=O)(=O)c2cccc(OC(F)F)c2)CCN1C(=O)CC(c1ccccc1)c1ccccc1 (stereo unspecified)	-13%	5	x	5	x	0%
COC(=O)c1cc(O)c(O)c(O)c1	-21%	-1	0%	35*	7%	0%
COC(=O)c1c(NC(=O)c2ccc(C)cc2)sc(Cc2ccccc2)c1C	-6%[57.5 µM]	-65*	0%	-1	8%	-7%
Brc1ccc(CN2CCN(c3ccccc3)CC2)o1	i	-20	0%	4	-3%	-14%
Cc1ccccc1NC(=O)c1ccc(CN2CCC(Cc3ccccc3)CC2)cc1	-20%[57.5 µM]	-64*	0%	-19	-17%	-48%
O=C(CSCc1cnn(-c2ccccc2)c1-n1cccc1)NCc1ccccc1F	-79%	x	x	-5	0%	x
COC(=O)/C(=C\C(=O)c1ccccc1)Nc1cccc(C(F)(F)F)c1	-48%	-76*	-1%	3	-4%	10µM*
CCCOc1cccc(C2C(C(=O)c3ccc(C)o3)=C(O)C(=O)N2CCN2CCOCC2)c1 (stereo unspecified)	i	-4	0%	1	-13%	-13%
SMILES	PTHR1 agonist	D3 antag	B2AR arrestin	D3 ag	RGS4 inhibitor	BRCA1 expr up
CCOC(=O)c1c(O)c2c(n(Cc3ccco3)c1=O)CCCC2	i	58	-1%	44*	7%	21%
Cc1ccc(C)c(OCC(=O)Nc2ccc(N3CCOCC3)cc2)c1	-33%	0	1%	7	-10%	-18%
CC(Oc1ccccc1Cl)C(=O)Nc1ccccc1C(=O)N1CCOCC1 (stereo unspecified)	i	13	0%	2	1%	2%
Nc1ncc(S(=O)(=O)NCc2ccccc2)cn1	-21%	x	x	13	22%	x
CCCCCCCCNS(=O)(=O)CCNCc1ccco1	-14%	-5	x	37*	-17%	6%
CC1=C(c2ccc(C(C)C)cc2)S(=O)(=O)NC1=NCc1ccc(Cl)cc1	i	x	x	-11	6%	x
COc1ccc(CNCCS(=O)(=O)NC2CCCC2)cc1	-3%	-25	-1%	-41	-24%	2%
O=C(CC1CCCC1)Nc1nc2ccccc2[nH]1	i	-2	0%	1	-5%[11.4 µM]	3.2µM*
O=C(CC1CCCCC1)NCc1ccc(Cl)cc1	-23%	3	-1%	-3	22%	11µM*
Cn1c(=O)[nH]c(=O)c2c1nc([N+](=O)[O-])n2Cc1ccccc1	-42%	-82*	0%	-27	-14%	-81%
COc1cc2oc(=O)cc(CN3CCN(c4ccccc4OC)CC3)c2cc1Cl	-15%	-50*	x	-1	x	0%
Cc1ccc2cccc(OCC(=O)N3CC(C)CC(C)C3)c2n1 (stereo unspecified)	u	-7	0%	-8	2%	-25%
CCCCCCN1CCN(C2CN(Cc3cn(Cc4ccccc4)nn3)S(=O)(=O)C2)CC1 (stereo unspecified)	-7%	-51*	x	-10	x	-6%
O=S(=O)(c1ccccc1C(F)(F)F)N1CCN(S(=O)(=O)c2ccccc2C(F)(F)F)CC1	i	6	-1%	-2	6%	0%
Cc1csc(NC(=O)Cc2ccccc2Cl)n1	i	-12	0%	0	4%	10µM*
Cc1ccc(CN2CC(N3CCN(CCO)CC3)CS2(=O)=O)cc1 (stereo unspecified)	-10%	-61*	x	-4	x	0%
CCCOC(=O)c1cc(O)c(O)c(O)c1	x	x	x	10	x	x
COC(c1ccccc1)c1nnc(CCC(=O)N(C)Cc2cccc(-n3cccn3)c2)o1 (stereo unspecified)	-28%	-2	0%	2	16%[11.4 µM]	13µM*
O=C(NCc1ccccc1)C1CCCN(c2cnccn2)C1 (stereo unspecified)	i	-17	0%	2	7%	38%
c1ccc2c(c1)OCC(CNCC1COc3ccccc3O1)O2 (stereo unspecified)	-3%	-81*	2%	-7	-5%	-15%

Screens as filed in PubChem.
